Measured values reported in PubChem BioAssay (EPA / NIEHS).
Inconclusive results are not listed. Where a structure was tested more than once in an assay, its records may differ in their call. Activity calls are given as the source filed them. How the source made its calls, unless noted: active means hit-call score of the fitted dose curve at least 0.9, where 1 is the maximum; inactive means score below 0.9.

Key:
[1] = target: Oxysterols receptor LXR-beta (Homo sapiens) (UniProt P55055); test: ATG_LXRb_TRANS: Attagene TRANS-FACTORIAL HepG2 Assay for human Liver X Receptor beta (LXRb) (AID 2282981; active means hit-call score of the fitted dose curve at least 0.9, where 1 is the maximum); conditions: HepG2 Attagene TRANS GAL4-LXRb reporter, mRNA
Sequence of Oxysterols receptor LXR-beta (Homo sapiens) (P55055 whole entry, looked up, the tested form may be a part): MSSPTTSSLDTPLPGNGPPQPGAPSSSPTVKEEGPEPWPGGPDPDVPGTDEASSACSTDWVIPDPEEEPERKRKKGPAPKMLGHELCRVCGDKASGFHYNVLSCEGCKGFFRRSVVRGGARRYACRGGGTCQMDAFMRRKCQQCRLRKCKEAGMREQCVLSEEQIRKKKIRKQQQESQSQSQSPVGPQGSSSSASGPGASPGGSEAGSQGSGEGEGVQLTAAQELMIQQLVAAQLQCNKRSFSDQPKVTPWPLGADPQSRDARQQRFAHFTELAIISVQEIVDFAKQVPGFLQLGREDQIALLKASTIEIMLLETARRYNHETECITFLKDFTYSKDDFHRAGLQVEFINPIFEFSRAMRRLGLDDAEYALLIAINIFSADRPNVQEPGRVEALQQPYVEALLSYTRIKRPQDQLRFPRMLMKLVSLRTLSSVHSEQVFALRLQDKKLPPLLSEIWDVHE
Method in brief: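 In this TRANS format, exogenous chimeric NR-Gal4 protein activity, not endogenous factors, drives reporter expression in transfected human HepG2 cells. Exposure lasted 24 h; reporter mRNA was read by fluorescent capillary electrophoresis.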

[2] = ATG_M_06_TRANS: Attagene TRANS-FACTORIAL HepG2 Assay for M06 Transcription Factor (Internal Marker) (AID 2282983; active means hit-call score of the fitted dose curve at least 0.9, where 1 is the maximum); conditions: HepG2 Attagene TRANS M06 internal marker reporter
Method in brief: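 HepG2 cells transiently transfected with multiplexed GAL4-UAS reporter transcription units; after 24 h compound exposure, reporter mRNA measured by RT-PCR, FAM-labelled primer extension, HpaI digestion and capillary electrophoresis. Gain-of-signal fitted versus DMSO baseline; background control readout.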

[3] = target: Transcriptional activator Myb (Homo sapiens) (UniProt P10242); test: ATG_Myb_CIS: Attagene CIS-FACTORIAL HepG2 Assay for human Myeloblastosis (Myb) Proto-Oncogene Transcription Factor (AID 2282986); conditions: HepG2 Attagene CIS-FACTORIAL Myb reporter transcription; actives raise or lower the signal
Sequence of Transcriptional activator Myb (Homo sapiens) (P10242 whole entry, looked up): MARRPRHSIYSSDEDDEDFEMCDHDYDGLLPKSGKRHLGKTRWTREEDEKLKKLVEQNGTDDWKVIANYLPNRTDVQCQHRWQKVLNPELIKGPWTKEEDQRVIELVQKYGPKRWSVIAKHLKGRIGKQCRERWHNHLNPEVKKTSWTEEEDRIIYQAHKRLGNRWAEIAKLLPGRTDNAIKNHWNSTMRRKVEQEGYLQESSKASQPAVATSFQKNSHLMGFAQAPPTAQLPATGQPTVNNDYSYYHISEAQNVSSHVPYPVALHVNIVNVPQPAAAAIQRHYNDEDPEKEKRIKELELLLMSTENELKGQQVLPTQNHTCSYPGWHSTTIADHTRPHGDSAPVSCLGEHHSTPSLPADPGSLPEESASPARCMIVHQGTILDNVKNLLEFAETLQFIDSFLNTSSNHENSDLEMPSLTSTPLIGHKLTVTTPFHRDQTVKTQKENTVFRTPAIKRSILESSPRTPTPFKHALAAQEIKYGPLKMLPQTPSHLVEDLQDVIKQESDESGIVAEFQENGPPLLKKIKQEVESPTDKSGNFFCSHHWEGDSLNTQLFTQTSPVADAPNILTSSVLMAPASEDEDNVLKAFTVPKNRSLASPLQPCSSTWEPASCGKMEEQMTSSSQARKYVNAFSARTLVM
Method in brief: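 Multiplexed cis-reporter system in HepG2: transient transfection, 24 h treatment, mRNA readout by RT-PCR and capillary electrophoresis. Both increases and decreases are scored versus DMSO negative control.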

[4] = target: Nuclear respiratory factor 1 (Homo sapiens) (UniProt Q16656); test: ATG_NRF1_CIS: Attagene CIS-FACTORIAL HepG2 Assay for human Nuclear Respiratory Factor 1 (NRF1) Orphan Gene (AID 2282987); conditions: HepG2 NRF1 cis-element reporter, Attagene multiplex; actives raise or lower the signal
Sequence of Nuclear respiratory factor 1 (Homo sapiens) (Q16656 whole entry, looked up): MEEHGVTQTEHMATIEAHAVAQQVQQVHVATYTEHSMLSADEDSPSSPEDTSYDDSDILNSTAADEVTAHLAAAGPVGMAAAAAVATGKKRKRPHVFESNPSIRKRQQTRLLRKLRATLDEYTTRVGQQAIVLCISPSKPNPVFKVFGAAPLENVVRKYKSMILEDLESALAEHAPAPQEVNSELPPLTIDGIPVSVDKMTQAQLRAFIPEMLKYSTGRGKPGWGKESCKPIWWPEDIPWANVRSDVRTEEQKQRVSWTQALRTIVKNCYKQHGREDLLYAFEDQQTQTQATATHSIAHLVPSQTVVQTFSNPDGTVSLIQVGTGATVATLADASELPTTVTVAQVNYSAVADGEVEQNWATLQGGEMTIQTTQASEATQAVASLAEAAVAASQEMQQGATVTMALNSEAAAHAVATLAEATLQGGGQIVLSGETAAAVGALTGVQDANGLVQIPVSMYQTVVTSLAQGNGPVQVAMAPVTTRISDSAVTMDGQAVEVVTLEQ
Method in brief: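 Endogenous factor activity was captured via cis-element-driven reporter transcripts in HepG2 cells. Following 24 h chemical treatment, transcripts were quantified by RT-PCR and capillary electrophoresis.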

[5] = target: Myc proto-oncogene protein (Homo sapiens) (UniProt P01106); test: ATG_Myc_CIS: Attagene CIS-FACTORIAL HepG2 Assay for human Myelocytomatosis (Myc) Proto-Oncogene Transcription Factor (AID 2282990); conditions: HepG2, Attagene cis-reporter transcription factor activity; actives raise or lower the signal
Sequence of Myc proto-oncogene protein (Homo sapiens) (P01106 whole entry, looked up): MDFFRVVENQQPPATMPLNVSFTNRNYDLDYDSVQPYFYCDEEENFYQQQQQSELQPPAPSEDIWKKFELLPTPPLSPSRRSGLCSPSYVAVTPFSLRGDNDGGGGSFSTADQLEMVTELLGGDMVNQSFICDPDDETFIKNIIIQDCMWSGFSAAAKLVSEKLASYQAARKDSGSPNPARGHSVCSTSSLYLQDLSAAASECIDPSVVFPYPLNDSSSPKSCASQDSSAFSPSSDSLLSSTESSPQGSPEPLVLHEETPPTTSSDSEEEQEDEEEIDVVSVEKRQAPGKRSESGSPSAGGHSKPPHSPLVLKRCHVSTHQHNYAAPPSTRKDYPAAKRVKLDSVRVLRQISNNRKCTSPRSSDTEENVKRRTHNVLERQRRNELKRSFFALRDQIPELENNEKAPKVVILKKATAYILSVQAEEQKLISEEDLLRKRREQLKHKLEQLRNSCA
Method in brief: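 Multiplexed cis-reporter transcription in HepG2 cells after 24 h chemical treatment. Reporter mRNA measured by RT-PCR and capillary electrophoresis fluorescence; activity fitted bidirectionally against DMSO control.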

[6] = ATG_NRF2_ARE_CIS: Attagene CIS-FACTORIAL HepG2 Assay for human Nuclear Factor Erythroid 2 Related Factor 2 (NFR2) response to Antioxidant Response Elements (ARE) (AID 2282992); conditions: HepG2 Attagene ARE/NRF2 reporter, transcription factor activity; actives raise or lower the signal
Method in brief: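 Transient MRTU transfection of HepG2; 24 h compound exposure; TriZol RNA, RT with oligo(dT), PCR, 6-FAM primer extension, HpaI cut, CE. Bidirectional fit vs DMSO.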

[7] = ATG_Oct_MLP_CIS: Attagene CIS-FACTORIAL HepG2 Assay for human Octamer-Binding Transcription Factor (Oct) (AID 2282993); conditions: HepG2 Attagene cis-factorial Oct reporter, mRNA; actives raise or lower the signal
Method in brief: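 After 24 h compound exposure, transfected HepG2 cells were lysed for total RNA; reporter-specific cDNA was PCR-amplified, fluorescently labelled and sized by capillary electrophoresis. Bidirectional curve fitting used DMSO as baseline.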

[8] = target: Cellular tumor antigen p53 (Homo sapiens) (UniProt P04637); test: ATG_p53_CIS: Attagene CIS-FACTORIAL HepG2 Assay for human p53 Transcription Factor (AID 2282994); conditions: HepG2 p53 cis-element reporter, Attagene mRNA; actives raise or lower the signal
Sequence of Cellular tumor antigen p53 (Homo sapiens) (P04637 whole entry, looked up): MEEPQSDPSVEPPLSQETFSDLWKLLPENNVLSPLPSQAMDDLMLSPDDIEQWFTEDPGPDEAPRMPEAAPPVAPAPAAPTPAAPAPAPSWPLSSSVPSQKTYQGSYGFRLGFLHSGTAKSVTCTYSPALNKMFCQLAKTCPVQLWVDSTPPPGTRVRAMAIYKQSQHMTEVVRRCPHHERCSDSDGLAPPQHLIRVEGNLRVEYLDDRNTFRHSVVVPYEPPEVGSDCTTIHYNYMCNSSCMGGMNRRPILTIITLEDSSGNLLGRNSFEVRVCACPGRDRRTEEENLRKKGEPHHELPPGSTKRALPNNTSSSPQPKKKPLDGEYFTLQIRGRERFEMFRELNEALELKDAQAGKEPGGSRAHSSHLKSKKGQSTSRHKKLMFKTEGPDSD
Method in brief: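 HepG2, transient MRTU transfection (cis promoter elements, endogenous TFs); 24 h dosing; RNA isolation, RT-PCR, 6-FAM primer extension, HpaI digest, CE fluorescence; bidirectional fit vs DMSO.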

[9] = target: Hepatocyte nuclear factor 4-alpha (Homo sapiens) (UniProt P41235); test: ATG_HNF4a_TRANS: Attagene TRANS-FACTORIAL HepG2 Assay for human Hepatocyte Nuclear Factor 4 alpha (HNF4a) (AID 2282982; active means hit-call score of the fitted dose curve at least 0.9, where 1 is the maximum); conditions: HepG2 HNF4a transactivation reporter, mRNA readout
Sequence of Hepatocyte nuclear factor 4-alpha (Homo sapiens) (P41235 whole entry, looked up, the tested form may be a part): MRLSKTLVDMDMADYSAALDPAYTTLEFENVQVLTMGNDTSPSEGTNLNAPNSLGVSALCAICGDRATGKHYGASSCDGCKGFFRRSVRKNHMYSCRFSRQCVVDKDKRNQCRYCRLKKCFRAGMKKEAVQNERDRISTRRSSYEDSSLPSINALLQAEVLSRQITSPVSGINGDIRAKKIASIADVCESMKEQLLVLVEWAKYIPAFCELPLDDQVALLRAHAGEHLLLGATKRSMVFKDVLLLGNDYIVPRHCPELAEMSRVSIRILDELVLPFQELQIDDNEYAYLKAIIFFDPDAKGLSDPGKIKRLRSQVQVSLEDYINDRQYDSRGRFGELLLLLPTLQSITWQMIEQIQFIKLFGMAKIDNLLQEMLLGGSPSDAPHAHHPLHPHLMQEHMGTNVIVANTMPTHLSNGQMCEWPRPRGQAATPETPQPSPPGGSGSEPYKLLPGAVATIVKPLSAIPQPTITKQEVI
Method in brief: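 Cells used were human HepG2, transiently carrying GAL4-UAS reporter units read out against exogenous NR-GAL4 chimeras. Reporter transcript levels after 24 h dosing were quantified by fluorescent RT-PCR and capillary electrophoresis.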

[10] = ATG_M_32_TRANS: Attagene TRANS-FACTORIAL HepG2 Assay for M32 Transcription Factor (Internal Marker) (AID 2282984; active means hit-call score of the fitted dose curve at least 0.9, where 1 is the maximum); conditions: HepG2 Attagene TRANS M32 internal marker reporter
Method in brief: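 Human hepatoma HepG2, transient MRTU transfection, 24 h treatment. RNA → RT-PCR → fluorescent primer extension → HpaI digest (2 h, 37 C) → CE. Positive-direction fit vs DMSO.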

[11] = ATG_NFI_CIS: Attagene CIS-FACTORIAL HepG2 Assay for human Nuclear Factor I (NFI) (AID 2282989); conditions: HepG2 cis-regulatory reporter, NFI response element transcription; actives raise or lower the signal
Method in brief: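 Multiplexed cis-reporter system in human HepG2 cells reports native TF activity as reporter mRNA induction 24 h post-dose. Fragments labelled with 6-FAM, HpaI-digested and resolved by capillary electrophoresis; activity fitted both directions versus DMSO.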

[12] = ATG_NF_kB_CIS: Attagene CIS-FACTORIAL HepG2 Assay for human Nuclear Factor Kappa B (NF-kB) (AID 2282991); conditions: HepG2 Attagene cis-factorial NF-kB reporter mRNA; actives raise or lower the signal
Method in brief: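 After 24 h compound incubation, transfected HepG2 cells yield total RNA; reporter cDNA is PCR-amplified, end-labelled with 6-FAM, HpaI-digested and analysed on a genetic analyser. Endogenous factor activity, DMSO-referenced bidirectional fit.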

[13] = target: Nuclear receptor subfamily 4 group A member 2 (Homo sapiens) (UniProt P43354); test: ATG_NURR1_TRANS: Attagene TRANS-FACTORIAL HepG2 Assay for human Nuclear Receptor Related Protein 1 (NURR1) (AID 2282985; active means hit-call score of the fitted dose curve at least 0.9, where 1 is the maximum); conditions: HepG2 Attagene TRANS reporter, mRNA readout
Sequence of Nuclear receptor subfamily 4 group A member 2 (Homo sapiens) (P43354 whole entry, looked up): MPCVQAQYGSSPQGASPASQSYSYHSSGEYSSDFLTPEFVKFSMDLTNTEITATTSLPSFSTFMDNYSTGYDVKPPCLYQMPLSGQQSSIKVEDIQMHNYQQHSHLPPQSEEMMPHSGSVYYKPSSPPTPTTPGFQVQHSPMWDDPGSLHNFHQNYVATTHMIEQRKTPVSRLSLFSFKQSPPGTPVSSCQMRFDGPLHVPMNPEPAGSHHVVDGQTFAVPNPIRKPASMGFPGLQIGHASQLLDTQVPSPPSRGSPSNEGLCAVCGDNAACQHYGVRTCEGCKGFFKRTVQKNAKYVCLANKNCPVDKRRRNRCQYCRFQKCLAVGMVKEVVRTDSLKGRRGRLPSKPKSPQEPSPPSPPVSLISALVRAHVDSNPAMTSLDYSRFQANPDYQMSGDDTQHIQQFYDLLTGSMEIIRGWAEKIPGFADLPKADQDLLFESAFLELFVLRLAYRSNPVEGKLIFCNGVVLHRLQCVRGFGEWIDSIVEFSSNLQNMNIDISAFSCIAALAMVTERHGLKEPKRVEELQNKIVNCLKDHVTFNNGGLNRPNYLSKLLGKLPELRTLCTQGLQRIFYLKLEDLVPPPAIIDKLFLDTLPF
Method in brief: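 After 24 h chemical dosing, total RNA from transiently transfected HepG2 cells was reverse-transcribed and reporter cDNA PCR-amplified, FAM-labelled and analysed by capillary electrophoresis. Activity fitted in positive direction, DMSO as negative control.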

[14] = BSK_3C_uPAR: BioMAP Diversity Plus: 3C Assay for Urokinase-type plasminogen activator receptor (uPAR) Biomarker Activity (AID 2282998); conditions: BioMAP 3C HUVEC, uPAR biomarker ELISA; actives raise or lower the signal
Method in brief: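 Values derive from bidirectional curve fitting relative to DMSO, which served as baseline of activity. uPAR was measured by ELISA in human umbilical vein endothelial primary cultures 24 h after compound addition.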

[15] = BSK_4H_Eotaxin3: BioMAP Diversity Plus: 4H Assay for Eotaxin 3 Biomarker Activity (AID 2283000); conditions: primary human endothelial cells (HUVEC); actives raise or lower the signal
Method in brief: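 HUVEC, 24 h post-dose, ELISA for Eotaxin-3/CCL26. Gain or loss of signal fitted bidirectionally vs DMSO baseline.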

[16] = target: Oxysterols receptor LXR-alpha (Homo sapiens) (UniProt Q13133); test: ATG_LXRa_TRANS: Attagene TRANS-FACTORIAL HepG2 Assay for human Liver X Receptor alpha (LXRa) (AID 2282980; active means hit-call score of the fitted dose curve at least 0.9, where 1 is the maximum); conditions: HepG2 Attagene TRANS reporter, LXRa transactivation
Sequence of Oxysterols receptor LXR-alpha (Homo sapiens) (Q13133 whole entry, looked up, the tested form may be a part): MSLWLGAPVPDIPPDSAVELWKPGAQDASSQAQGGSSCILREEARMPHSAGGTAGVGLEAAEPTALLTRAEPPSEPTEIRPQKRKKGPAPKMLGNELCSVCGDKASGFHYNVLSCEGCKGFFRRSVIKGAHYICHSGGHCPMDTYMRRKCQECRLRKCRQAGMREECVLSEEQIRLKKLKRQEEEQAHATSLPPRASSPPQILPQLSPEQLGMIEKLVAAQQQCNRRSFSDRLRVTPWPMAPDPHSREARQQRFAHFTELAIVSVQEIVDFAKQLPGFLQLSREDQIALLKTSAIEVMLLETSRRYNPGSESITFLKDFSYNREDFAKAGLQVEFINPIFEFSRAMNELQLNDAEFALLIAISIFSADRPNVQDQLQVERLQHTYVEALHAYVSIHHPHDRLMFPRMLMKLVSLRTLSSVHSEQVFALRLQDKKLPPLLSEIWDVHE
Method in brief: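 HepG2 cells were transiently transfected with multiplexed reporter units driven by chimeric LXRa–GAL4 fusion proteins, then dosed for 24 h. Reporter mRNA was quantified by RT-PCR, fluorescent labelling and capillary electrophoresis; gain of signal fitted against DMSO baseline.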

[17] = BSK_3C_VCAM1: BioMAP Diversity Plus: 3C Assay for Vascular cell adhesion molecule 1 (VCAM1) Biomarker Activity (AID 2282999); conditions: BioMAP 3C HUVEC, VCAM1 ELISA, cytokine-stimulated; actives raise or lower the signal
Method in brief: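 Human umbilical vein endothelial cells were dosed with compound for 24 h, after which cell-surface VCAM-1 was quantified by ELISA. Bidirectional curve fitting used DMSO as negative control and activity baseline.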

Measured: AC50

CCCCCC(CO)CCC (stereo unspecified)
inactive: [1] | [2] | [3] | [4] | [5] | [6] | [7] | [8]

CC[C@]12CCCN3CCc4c(n(c5ccccc45)[C@@](O)(C(=O)OC)C1)[C@@H]32
active: [12] 170 µM | [8] 164 µM
not listed: [1] | [13] | [14] | [15] | [16] | [17]
inactive: all other assays above

CCC(=O)OCCC(C)CCC=C(C)C (stereo unspecified)
active: [6] 63.9 µM
not listed: [2] | [5] | [14] | [15] | [16] | [17]
inactive: all other assays above

CCCCN
not listed: [2] | [10] | [14] | [15] | [16] | [17]
inactive: all other assays above

O=C(Cl)c1cccc(C(=O)Cl)c1
not listed: [1] | [12] | [14] | [15] | [16] | [17]
inactive: all other assays above

CCC(C(=O)NC(N)=O)c1ccccc1 (stereo unspecified)
not listed: [9] | [13] | [14] | [15] | [16] | [17]
inactive: all other assays above

NCCCCCCN
not listed: [2] | [14] | [15] | [16] | [17]
inactive: all other assays above

Nc1cc([N+](=O)[O-])ccc1O
inactive: [9] | [2] | [10] | [13] | [3] | [4] | [11] | [12] | [7] | [8] | [14] | [15]
active: [6] 38.1 µM | [15] 14.9 µM

N#Cc1ccccc1
not listed: [1] | [14] | [15] | [16] | [17]
inactive: all other assays above

NCCCN1CCOCC1
inactive: [1] | [2] | [13] | [4] | [11] | [6] | [7]

O=C(O)CN(CCN(CC(=O)O)CC(=O)O)CCN(CC(=O)O)CC(=O)O
not listed: [3] | [11] | [14] | [15] | [16] | [17]
inactive: all other assays above

CCN(CC)CCOC(=O)c1ccc(N)cc1
inactive: [16] | [10] | [3] | [4] | [5] | [12] | [6] | [7] | [8]

NNc1nc(-c2ccc(N)cc2)cs1
not listed: [13] | [14] | [15] | [16] | [17]
inactive: all other assays above

C=C(C)[C@@H]1CC[C@@H](C)C[C@@H]1O
not listed: [9] | [12] | [13] | [14] | [15] | [16] | [17]
inactive: all other assays above

Sc1nc(S)nc(S)n1
not listed: [14] | [15] | [16] | [17]
inactive: all other assays above

c1ccc(CCCc2ccccn2)cc1
not listed: [1] | [14] | [15] | [16] | [17]
inactive: all other assays above

OCCOc1cccc(OCCO)c1
not listed: [8] | [10] | [13] | [14] | [15] | [16] | [17]
inactive: all other assays above

Cc1ccc2ccccc2n1
not listed: [1] | [2] | [5] | [9] | [14] | [15] | [17]
inactive: all other assays above

CCC/C=C/C=O
inactive: [16] | [13] | [4] | [11] | [5] | [7]

O=C(O)CCCCCCCC(=O)O
not listed: [3] | [13] | [14] | [15] | [16] | [17]
inactive: all other assays above

Clc1cccc(Cl)n1
not listed: [2] | [13] | [14] | [15] | [16] | [17]
inactive: all other assays above

Cc1cccc(C)c1[N+](=O)[O-]
not listed: [8] | [12] | [13] | [14] | [15] | [16] | [17]
inactive: all other assays above

CCCC(=O)OCCC(C)CCC=C(C)C (stereo unspecified)
inactive: [9] | [2] | [10] | [3] | [4] | [11] | [5]
active: [12] 72 µM | [6] 78.7 µM | [7] 100 µM

CCCCCCC#CC(=O)OC
inactive: [9] | [2] | [10] | [3] | [4] | [11] | [5] | [7]
active: [6] 21.6 µM

O=C1C(c2[nH]c3ccc(S(=O)(=O)O)cc3c2O)=Nc2ccc(S(=O)(=O)O)cc21
not listed: [9] | [12] | [14] | [15] | [16] | [17]
inactive: all other assays above

CC(C)=CCC[C@](C)(O)[C@@H]1CC=C(C)CC1
inactive: [16] | [13] | [3] | [4] | [11] | [12] | [6] | [7] | [8]

O=S(=O)(O)NC1CCCCC1
inactive: [9] | [3] | [4] | [11] | [5] | [12] | [6] | [7]

FC1(F)C(F)(F)C(F)(F)C2(F)C(F)(C1(F)F)C(F)(F)C(F)(F)C1(F)C(F)(F)C(F)(F)C(F)(F)C(F)(F)C12F (stereo unspecified)
not listed: [1] | [10] | [13] | [14] | [15] | [16] | [17]
inactive: all other assays above

Clc1sc(Cl)c(Cl)c1Cl
inactive: [2] | [10] | [3] | [4] | [6] | [7]

Cc1ccc2n[nH]nc2c1
not listed: [1] | [9] | [13] | [16] | [17]
inactive: all other assays above

CCCCC(CC)COCCC#N (stereo unspecified)
not listed: [1] | [9] | [16]
inactive: all other assays above

CCOc1ccccc1OCC
inactive: [9] | [2] | [13] | [3] | [4] | [11] | [5] | [7] | [8]
